Test results taken from publication PMC7862700, “An all-to-all approach to the identification of sequence-specific readers for epigenetic DNA modifications on cytosine”.

Tests used:
Assay in all cases: DAPPL (digital affinity profiling via proximity ligation, sequencing); 10 mM Tris-HCl pH 7.5, 50 mM NaCl, 1 mM DTT, 4% glycerol, room temperature, 30 min; GST-TFs on glutathione beads, 16-mer random dsDNA library, 0.1% formaldehyde crosslink after washing; high values mean tight binding
Conditions in all cases: protein: recombinant; tags: N-terminal GST; dsDNA, one strand shown
FLI1 = biological target: T1, FLI1 (Homo sapiens, UniProt Q01543 1-452)
T1 sequence: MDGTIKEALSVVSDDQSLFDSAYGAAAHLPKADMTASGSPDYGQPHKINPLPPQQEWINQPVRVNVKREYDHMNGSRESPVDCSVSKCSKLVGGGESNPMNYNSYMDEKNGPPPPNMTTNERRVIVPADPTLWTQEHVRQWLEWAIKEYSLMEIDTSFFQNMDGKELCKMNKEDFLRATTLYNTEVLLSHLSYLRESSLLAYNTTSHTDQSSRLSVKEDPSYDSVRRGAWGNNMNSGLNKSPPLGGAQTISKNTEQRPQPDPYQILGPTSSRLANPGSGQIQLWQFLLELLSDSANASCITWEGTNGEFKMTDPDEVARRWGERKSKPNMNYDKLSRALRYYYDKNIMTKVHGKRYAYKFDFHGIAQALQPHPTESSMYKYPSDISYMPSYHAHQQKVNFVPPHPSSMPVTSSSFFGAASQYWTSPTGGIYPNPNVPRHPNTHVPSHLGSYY
Summary of the method: (§1)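 Beads coated with glutathione captured GST-fused human transcription factors that had been expressed in yeast, and the factors were then given DNA barcodes and pooled with a tag-only sample. The pools were incubated with 200 nmole of a random double-stranded 16-mer DNA library in Tris/NaCl/DTT/glycerol buffer for 30 min at room temperature, washed, crosslinked with 0.1% formaldehyde and proximity-ligated with BsaI/T4 ligase at 37 °C for 1 h. PCR amplification and Illumina NextSeq500 sequencing came last. Binding signal is each hexamer's read frequency for a factor divided by its frequency for the tag-only sample.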

ELK1 = biological target: T2, ELK1 (Homo sapiens, UniProt P19419 1-428)
T2 sequence: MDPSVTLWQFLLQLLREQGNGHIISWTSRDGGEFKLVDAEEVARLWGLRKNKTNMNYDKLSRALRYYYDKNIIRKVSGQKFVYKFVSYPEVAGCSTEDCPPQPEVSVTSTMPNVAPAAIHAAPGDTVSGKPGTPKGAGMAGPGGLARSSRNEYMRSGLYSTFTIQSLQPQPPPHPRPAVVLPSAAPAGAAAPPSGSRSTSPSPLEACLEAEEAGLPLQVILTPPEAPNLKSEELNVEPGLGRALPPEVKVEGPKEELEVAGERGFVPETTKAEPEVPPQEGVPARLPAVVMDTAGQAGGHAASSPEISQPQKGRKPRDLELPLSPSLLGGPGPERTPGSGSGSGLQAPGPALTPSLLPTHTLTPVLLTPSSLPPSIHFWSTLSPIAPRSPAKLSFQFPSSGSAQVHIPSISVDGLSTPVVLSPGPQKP
Summary of the method: as §1

GABPA = biological target: T3, GABPA (Homo sapiens, UniProt Q06546 1-454)
T3 sequence: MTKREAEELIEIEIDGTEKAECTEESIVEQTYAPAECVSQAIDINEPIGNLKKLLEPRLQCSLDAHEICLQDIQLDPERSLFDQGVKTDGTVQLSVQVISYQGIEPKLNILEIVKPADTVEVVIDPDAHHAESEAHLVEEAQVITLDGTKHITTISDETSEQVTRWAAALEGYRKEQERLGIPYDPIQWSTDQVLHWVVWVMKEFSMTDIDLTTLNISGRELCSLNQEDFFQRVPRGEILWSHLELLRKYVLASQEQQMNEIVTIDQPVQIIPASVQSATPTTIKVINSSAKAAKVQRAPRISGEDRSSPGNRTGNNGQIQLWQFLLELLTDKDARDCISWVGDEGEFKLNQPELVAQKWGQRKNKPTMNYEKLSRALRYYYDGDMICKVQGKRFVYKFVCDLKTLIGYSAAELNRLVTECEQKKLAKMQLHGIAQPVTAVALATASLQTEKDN
Summary of the method: as §1

ERG = biological target: T4, ERG (Homo sapiens, UniProt P11308 1-479)
T4 sequence: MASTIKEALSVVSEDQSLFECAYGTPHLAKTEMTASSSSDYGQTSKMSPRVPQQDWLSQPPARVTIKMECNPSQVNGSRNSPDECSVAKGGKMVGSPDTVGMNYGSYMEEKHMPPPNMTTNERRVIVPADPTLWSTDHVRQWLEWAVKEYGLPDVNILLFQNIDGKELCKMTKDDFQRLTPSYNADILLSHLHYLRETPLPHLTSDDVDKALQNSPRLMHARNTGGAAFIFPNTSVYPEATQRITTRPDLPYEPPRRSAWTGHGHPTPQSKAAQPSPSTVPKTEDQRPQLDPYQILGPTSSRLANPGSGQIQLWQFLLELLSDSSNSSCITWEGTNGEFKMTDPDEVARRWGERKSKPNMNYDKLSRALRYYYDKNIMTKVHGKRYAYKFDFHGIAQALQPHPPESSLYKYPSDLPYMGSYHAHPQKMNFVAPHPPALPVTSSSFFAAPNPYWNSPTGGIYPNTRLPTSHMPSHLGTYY
Summary of the method: as §1

ELF1 = ELF1 (Homo sapiens, UniProt P32519 1-619)
Summary of the method: as §1

EHF = biological target: T5, EHF (Homo sapiens, UniProt Q9NZC4 1-300)
T5 sequence: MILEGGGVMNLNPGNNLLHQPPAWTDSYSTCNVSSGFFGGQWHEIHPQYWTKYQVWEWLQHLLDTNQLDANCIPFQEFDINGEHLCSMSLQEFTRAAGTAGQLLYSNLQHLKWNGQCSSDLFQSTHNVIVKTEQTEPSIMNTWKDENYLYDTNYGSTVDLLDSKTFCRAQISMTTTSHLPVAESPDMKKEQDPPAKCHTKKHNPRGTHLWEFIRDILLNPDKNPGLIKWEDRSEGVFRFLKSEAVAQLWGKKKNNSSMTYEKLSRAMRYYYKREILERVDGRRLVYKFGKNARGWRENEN
Summary of the method: as §1

SPI1 = SPI1 (Homo sapiens, UniProt P17947 1-270)
Summary of the method: as §1

SPIB = SPIB (Homo sapiens, UniProt Q01892 1-262)
Summary of the method: as §1

ELK3 = biological target: T6, ELK3 (Homo sapiens, UniProt P41970 1-407)
T6 sequence: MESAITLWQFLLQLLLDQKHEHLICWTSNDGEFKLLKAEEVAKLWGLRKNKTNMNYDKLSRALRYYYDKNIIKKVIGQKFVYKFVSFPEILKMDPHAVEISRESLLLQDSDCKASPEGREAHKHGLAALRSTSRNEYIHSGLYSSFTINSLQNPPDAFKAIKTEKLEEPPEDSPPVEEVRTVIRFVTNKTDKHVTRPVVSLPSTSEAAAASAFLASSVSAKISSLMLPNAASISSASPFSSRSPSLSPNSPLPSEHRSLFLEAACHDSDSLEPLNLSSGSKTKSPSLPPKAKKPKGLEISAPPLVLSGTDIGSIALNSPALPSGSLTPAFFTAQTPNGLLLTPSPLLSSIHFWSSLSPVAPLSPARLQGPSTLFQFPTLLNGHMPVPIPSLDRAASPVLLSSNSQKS
Summary of the method: as §1

FEV = biological target: T7, FEV (Homo sapiens, UniProt Q99581 1-238)
T7 sequence: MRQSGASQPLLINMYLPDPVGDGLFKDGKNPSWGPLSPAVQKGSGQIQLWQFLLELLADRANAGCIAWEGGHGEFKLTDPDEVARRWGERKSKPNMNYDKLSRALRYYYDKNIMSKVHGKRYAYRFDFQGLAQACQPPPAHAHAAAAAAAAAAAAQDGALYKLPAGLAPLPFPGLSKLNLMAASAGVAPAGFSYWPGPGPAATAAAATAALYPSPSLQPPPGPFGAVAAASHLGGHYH
Summary of the method: as §1

ETV5 = ETV5 (Homo sapiens, UniProt P41161 1-510)
Summary of the method: as §1

SPIC = biological target: T8, SPIC (Homo sapiens, UniProt Q8N5J4 1-248)
T8 sequence: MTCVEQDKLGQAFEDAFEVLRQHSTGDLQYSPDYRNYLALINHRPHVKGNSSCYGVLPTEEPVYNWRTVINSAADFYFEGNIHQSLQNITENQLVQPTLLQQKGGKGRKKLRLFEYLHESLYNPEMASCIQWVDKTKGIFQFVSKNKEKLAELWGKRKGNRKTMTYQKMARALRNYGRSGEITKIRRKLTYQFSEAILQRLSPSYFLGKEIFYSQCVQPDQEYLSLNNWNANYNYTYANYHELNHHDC
Summary of the method: as §1

ELF4 = ELF4 (Homo sapiens, UniProt Q99607 1-663)
Summary of the method: as §1

ELK4 = biological target: T9, ELK4 (Homo sapiens, UniProt P28324-2 1-405)
T9 sequence: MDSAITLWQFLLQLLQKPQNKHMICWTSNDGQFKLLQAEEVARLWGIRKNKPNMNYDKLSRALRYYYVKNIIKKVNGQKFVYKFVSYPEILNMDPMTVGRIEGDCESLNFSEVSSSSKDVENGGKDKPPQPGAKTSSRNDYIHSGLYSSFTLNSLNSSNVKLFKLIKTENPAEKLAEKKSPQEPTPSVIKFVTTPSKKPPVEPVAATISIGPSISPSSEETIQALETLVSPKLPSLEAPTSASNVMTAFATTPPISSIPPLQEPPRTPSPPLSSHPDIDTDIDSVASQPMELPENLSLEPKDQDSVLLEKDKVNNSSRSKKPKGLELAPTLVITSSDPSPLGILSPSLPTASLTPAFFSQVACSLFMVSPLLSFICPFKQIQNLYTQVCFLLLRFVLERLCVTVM
Summary of the method: as §1

ETV2 = biological target: T10, ETV2 (Homo sapiens, UniProt O00321 1-342)
T10 sequence: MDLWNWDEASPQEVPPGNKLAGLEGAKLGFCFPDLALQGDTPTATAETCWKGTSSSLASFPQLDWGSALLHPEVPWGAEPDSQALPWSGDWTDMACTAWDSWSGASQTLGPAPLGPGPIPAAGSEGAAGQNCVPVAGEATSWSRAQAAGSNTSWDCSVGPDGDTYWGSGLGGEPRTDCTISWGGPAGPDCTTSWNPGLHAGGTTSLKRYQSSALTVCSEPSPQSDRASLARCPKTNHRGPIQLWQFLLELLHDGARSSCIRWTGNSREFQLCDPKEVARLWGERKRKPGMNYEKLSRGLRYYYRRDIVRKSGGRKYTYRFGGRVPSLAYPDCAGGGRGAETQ
Summary of the method: as §1

ELF3 = biological target: T11, ELF3 (Homo sapiens, UniProt P78545 1-371)
T11 sequence: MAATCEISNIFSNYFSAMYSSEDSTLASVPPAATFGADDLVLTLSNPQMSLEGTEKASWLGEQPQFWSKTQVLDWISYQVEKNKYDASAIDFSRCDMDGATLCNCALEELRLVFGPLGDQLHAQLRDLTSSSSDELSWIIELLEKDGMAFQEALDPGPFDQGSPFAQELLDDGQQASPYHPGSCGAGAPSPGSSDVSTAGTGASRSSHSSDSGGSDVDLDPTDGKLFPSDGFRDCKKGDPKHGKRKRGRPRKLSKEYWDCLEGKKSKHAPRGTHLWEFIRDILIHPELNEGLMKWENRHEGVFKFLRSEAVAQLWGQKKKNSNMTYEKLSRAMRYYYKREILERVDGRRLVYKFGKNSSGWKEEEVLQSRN
Summary of the method: as §1

ETV1 = ETV1 (Homo sapiens, UniProt P50549 1-477)
Summary of the method: as §1

Chain of ELF1 (P32519 whole entry): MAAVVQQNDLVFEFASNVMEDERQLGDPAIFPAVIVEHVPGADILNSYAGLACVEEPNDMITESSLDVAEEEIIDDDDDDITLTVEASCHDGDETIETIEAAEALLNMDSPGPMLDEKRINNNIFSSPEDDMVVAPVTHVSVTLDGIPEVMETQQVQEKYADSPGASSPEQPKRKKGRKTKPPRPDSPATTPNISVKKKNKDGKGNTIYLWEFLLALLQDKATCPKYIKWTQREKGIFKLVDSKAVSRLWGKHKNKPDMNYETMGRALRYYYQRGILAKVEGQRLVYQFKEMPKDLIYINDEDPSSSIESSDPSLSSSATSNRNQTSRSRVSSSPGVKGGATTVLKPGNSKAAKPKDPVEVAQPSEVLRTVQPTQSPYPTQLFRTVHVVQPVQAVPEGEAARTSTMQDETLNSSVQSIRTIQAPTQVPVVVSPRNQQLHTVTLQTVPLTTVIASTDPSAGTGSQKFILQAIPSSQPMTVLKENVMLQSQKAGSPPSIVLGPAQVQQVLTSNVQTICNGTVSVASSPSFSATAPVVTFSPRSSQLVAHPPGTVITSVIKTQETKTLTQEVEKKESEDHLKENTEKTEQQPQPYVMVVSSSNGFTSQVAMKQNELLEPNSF
Chain of SPIB (Q01892 whole entry): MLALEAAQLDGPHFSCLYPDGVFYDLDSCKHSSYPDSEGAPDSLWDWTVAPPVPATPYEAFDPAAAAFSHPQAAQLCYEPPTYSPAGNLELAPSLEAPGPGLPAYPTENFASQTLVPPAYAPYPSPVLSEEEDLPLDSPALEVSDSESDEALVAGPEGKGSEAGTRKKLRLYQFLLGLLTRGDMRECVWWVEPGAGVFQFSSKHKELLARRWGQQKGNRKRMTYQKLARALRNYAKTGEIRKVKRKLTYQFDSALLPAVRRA
Chain of ETV5 (P41161 whole entry): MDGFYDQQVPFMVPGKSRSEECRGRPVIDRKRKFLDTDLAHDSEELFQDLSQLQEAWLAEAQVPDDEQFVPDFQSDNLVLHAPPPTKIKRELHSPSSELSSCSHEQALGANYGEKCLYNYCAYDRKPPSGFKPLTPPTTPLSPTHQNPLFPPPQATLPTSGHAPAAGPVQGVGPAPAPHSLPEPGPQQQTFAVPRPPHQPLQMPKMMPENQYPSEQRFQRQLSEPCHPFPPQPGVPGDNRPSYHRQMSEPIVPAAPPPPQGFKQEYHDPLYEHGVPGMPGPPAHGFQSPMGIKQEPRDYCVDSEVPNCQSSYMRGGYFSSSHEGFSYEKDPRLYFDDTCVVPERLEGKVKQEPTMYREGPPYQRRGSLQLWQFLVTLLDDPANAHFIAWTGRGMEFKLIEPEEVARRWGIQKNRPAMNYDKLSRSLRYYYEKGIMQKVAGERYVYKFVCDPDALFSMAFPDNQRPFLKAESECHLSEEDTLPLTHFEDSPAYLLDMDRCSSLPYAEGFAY
Chain of ETV1 (P50549 whole entry): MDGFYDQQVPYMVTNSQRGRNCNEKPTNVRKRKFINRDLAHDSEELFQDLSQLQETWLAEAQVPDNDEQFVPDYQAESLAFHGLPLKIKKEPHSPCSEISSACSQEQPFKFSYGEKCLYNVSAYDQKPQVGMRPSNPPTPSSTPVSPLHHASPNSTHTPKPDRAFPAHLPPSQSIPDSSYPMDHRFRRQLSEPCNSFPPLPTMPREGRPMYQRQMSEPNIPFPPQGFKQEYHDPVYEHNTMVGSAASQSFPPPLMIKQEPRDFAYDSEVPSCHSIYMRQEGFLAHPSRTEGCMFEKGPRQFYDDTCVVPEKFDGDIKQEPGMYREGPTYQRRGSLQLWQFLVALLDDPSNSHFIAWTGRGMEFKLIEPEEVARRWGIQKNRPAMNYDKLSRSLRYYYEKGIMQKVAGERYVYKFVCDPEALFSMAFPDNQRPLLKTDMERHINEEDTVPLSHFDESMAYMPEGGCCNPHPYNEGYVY
Chain of ELF4 (Q99607 whole entry): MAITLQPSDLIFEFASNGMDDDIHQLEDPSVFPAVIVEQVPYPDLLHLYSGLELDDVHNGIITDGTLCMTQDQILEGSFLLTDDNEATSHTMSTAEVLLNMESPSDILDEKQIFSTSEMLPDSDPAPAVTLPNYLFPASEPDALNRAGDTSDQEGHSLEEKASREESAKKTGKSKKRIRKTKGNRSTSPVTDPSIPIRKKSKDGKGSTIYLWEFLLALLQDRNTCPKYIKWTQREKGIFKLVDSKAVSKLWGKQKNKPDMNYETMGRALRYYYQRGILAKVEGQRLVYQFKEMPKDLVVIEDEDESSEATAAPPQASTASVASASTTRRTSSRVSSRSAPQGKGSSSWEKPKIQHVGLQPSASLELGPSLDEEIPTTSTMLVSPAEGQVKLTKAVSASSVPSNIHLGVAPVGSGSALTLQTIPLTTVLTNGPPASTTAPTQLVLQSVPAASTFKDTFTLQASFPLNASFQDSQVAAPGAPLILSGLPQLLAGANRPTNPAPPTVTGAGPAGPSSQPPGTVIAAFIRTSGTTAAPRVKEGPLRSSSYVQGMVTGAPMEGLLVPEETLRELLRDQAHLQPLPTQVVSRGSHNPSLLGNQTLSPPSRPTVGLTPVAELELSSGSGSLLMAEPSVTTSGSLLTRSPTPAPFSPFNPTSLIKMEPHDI

Sequence | binding signal (FLI1) | binding signal (ELK1) | binding signal (GABPA) | binding signal (ERG) | binding signal (ELF1) | binding signal (EHF) | binding signal (SPI1) | binding signal (SPIB) | binding signal (ELK3) | binding signal (FEV) | binding signal (ETV5) | binding signal (SPIC) | binding signal (ELF4) | binding signal (ELK4) | binding signal (ETV2) | binding signal (ELF3) | binding signal (ETV1)
CATATC | 1.25 fold enrichment (6-mer frequency, TF over GST control) | 1.39 fold enrichment (6-mer frequency, TF over GST control) | 1.26 fold enrichment (6-mer frequency, TF over GST control) | 1.37 fold enrichment (6-mer frequency, TF over GST control) | 1.32 fold enrichment (6-mer frequency, TF over GST control) | 1.36 fold enrichment (6-mer frequency, TF over GST control) | 1.3 fold enrichment (6-mer frequency, TF over GST control) | 1.32 fold enrichment (6-mer frequency, TF over GST control) | 1.34 fold enrichment (6-mer frequency, TF over GST control) | 1.4 fold enrichment (6-mer frequency, TF over GST control) | 1.36 fold enrichment (6-mer frequency, TF over GST control) | 1.23 fold enrichment (6-mer frequency, TF over GST control) | 1.29 fold enrichment (6-mer frequency, TF over GST control) | 1.24 fold enrichment (6-mer frequency, TF over GST control) | 1.41 fold enrichment (6-mer frequency, TF over GST control) | 1.28 fold enrichment (6-mer frequency, TF over GST control) | 1.41 fold enrichment (6-mer frequency, TF over GST control)
CATCAC | 1.1 fold enrichment (6-mer frequency, TF over GST control) | 1.1 fold enrichment (6-mer frequency, TF over GST control) | 1.18 fold enrichment (6-mer frequency, TF over GST control) | 1.15 fold enrichment (6-mer frequency, TF over GST control) | 1.19 fold enrichment (6-mer frequency, TF over GST control) | 1.13 fold enrichment (6-mer frequency, TF over GST control) | 1.11 fold enrichment (6-mer frequency, TF over GST control) | 1.11 fold enrichment (6-mer frequency, TF over GST control) | 1.05 fold enrichment (6-mer frequency, TF over GST control) | 1.16 fold enrichment (6-mer frequency, TF over GST control) | 1.13 fold enrichment (6-mer frequency, TF over GST control) | 1.26 fold enrichment (6-mer frequency, TF over GST control) | 1.12 fold enrichment (6-mer frequency, TF over GST control) | 1.29 fold enrichment (6-mer frequency, TF over GST control) | 1.11 fold enrichment (6-mer frequency, TF over GST control) | 1.14 fold enrichment (6-mer frequency, TF over GST control) | 1.1 fold enrichment (6-mer frequency, TF over GST control)
